Source: PubChem BioAssay (NCATS)
Results filed as inconclusive are left out. Calls of active or inactive are those of the source. Calls follow the shape of the dose curve; as a rule, active = well fitted curve in the direction sought with a large enough effect; inconclusive = small, poorly fitted or top-dose-only effect, or another doubt; inactive = no such curve, though single readings can be large; an effect the other way counts as inactive or inconclusive.

What was measured:
[1] = qHTS of pediatric cancer cell lines to identify multiple opportunities for drug repurposing: Primary screen for SJ-GBM2 cells (AID 1347091)
How it was run: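 Cell viability, CellTiter-Glo luminescence; 500-1,000 cells/well, 8- or 11-point titration, 48 h compound exposure at 37 degrees C, 5% CO2. Controls: DMSO neutral, bortezomib 2.3 µM final as positive.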

[2] = qHTS of pediatric cancer cell lines to identify multiple opportunities for drug repurposing: Primary screen for A673 cells (AID 1347092); also: nearly all actives have a fitted effect of over 45% in size; also: potency is read from the fitted curve at half-maximal effect
How it was run: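 Cell viability of A673 measured by CellTiter-Glo ATP luminescence after 48 hours compound exposure. Dilution series spanned 0.78 nM to 46 µM (MIPE, 11-point) or 0.59 nM to 46 µM (NPC, 8-point); bortezomib 2.3 uM positive control.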

[3] = qHTS of pediatric cancer cell lines to identify multiple opportunities for drug repurposing: Primary screen for SK-N-MC cells (AID 1347093); also: potency is read from the fitted curve at half-maximal effect
How it was run: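 Metabolically active cells were quantified by ATP-dependent luminescence (CellTiter-Glo, 15 min at room temperature) following 48 h treatment. Cells had been plated at 500-1,000 per well and settled for 5 h beforehand.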

[4] = qHTS of pediatric cancer cell lines to identify multiple opportunities for drug repurposing: Primary screen for BT-37 cells (AID 1347094); also: series mostly up to about 57 µM
How it was run: (§1)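 ATP-based luminescence (CellTiter-Glo) quantifies viability after a 48-hour exposure. Compounds are dosed across 8 or 11 final concentrations; DMSO and 2.3 µM bortezomib serve as controls.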

[5] = qHTS of pediatric cancer cell lines to identify multiple opportunities for drug repurposing: Primary screen for NB-EBc1 cells (AID 1347095)
How it was run: as §1

[6] = qHTS of pediatric cancer cell lines to identify multiple opportunities for drug repurposing: Primary screen for U-2 OS cells (AID 1347096); also: nearly all actives have a fitted effect of over 50% in size
How it was run: (§2)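 Cells (500-1,000/well) rested 5 h, then received compounds for 48 h; metabolically active cells were measured by CellTiter-Glo luminescence. Final concentrations spanned up to 46 µM (MIPE, 11-point) or 0.59 nM-46 µM (NPC, 8-point) in primary screens, 11-point in follow-ups.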

[7] = qHTS of pediatric cancer cell lines to identify multiple opportunities for drug repurposing: Primary screen for Saos-2 cells (AID 1347097); also: nearly all actives have a fitted effect of over 40% in size
How it was run: as §1

[8] = qHTS of pediatric cancer cell lines to identify multiple opportunities for drug repurposing: Primary screen for SK-N-SH cells (AID 1347098); also: nearly all actives have a fitted effect of over 65% in size; also: potency is read from the fitted curve at half-maximal effect
How it was run: as §2

[9] = qHTS of pediatric cancer cell lines to identify multiple opportunities for drug repurposing: Primary screen for NB1643 cells (AID 1347099); also: nearly all actives have a fitted effect of over 50% in size; also: potency is read from the fitted curve at half-maximal effect
How it was run: as §1

[10] = qHTS of pediatric cancer cell lines to identify multiple opportunities for drug repurposing: Primary screen for LAN-5 cells (AID 1347100)
How it was run: as §2

[11] = qHTS of pediatric cancer cell lines to identify multiple opportunities for drug repurposing: Primary screen for BT-12 cells (AID 1347101); also: nearly all actives have a fitted effect of over 25% in size
How it was run: as §2

[12] = qHTS of pediatric cancer cell lines to identify multiple opportunities for drug repurposing: Primary screen for Rh18 cells (AID 1347102); also: nearly all actives have a fitted effect of over 65% in size
How it was run: as §2

[13] = qHTS of pediatric cancer cell lines to identify multiple opportunities for drug repurposing: Primary screen for OHS-50 cells (AID 1347103); also: nearly all actives have a fitted effect of over 40% in size
How it was run: as §2

[14] = qHTS of pediatric cancer cell lines to identify multiple opportunities for drug repurposing: Primary screen for RD cells (AID 1347104); also: nearly all actives have a fitted effect of over 55% in size; also: potency is read from the fitted curve at half-maximal effect
How it was run: as §1

[15] = qHTS of pediatric cancer cell lines to identify multiple opportunities for drug repurposing: Primary screen for MG 63 (6-TG R) cells (AID 1347105); also: nearly all actives have a fitted effect of over 50% in size
How it was run: as §1

[16] = qHTS of pediatric cancer cell lines to identify multiple opportunities for drug repurposing: Primary screen for control Hh wild type fibroblast cells (AID 1347106);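 also: series mostly up to about 46 µM; a drop in luminescence marks cytotoxicity and a rise apparent proliferation; nearly all actives have a fitted effect of over 55% in size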
How it was run: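 Cells (500-1,000/well) in growth media were settled 5 h at 37 degrees C, then given compounds for 48 h. Viability was read as CellTiter-Glo luminescence. Primary runs used MIPE at 11 points (0.78 nM-46 µM) and NPC at 8 points (0.59 nM-46 µM); follow-ups used 11 points.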

[17] = qHTS of pediatric cancer cell lines to identify multiple opportunities for drug repurposing: Primary screen for Rh30 cells (AID 1347107); also: series mostly up to about 46 µM; nearly all actives have a fitted effect of over 75% in size
How it was run: as §2

[18] = qHTS of pediatric cancer cell lines to identify multiple opportunities for drug repurposing: Primary screen for Rh41 cells (AID 1347108);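 also: series mostly up to about 46 µM; luminescence drop marks cytotoxic hits; nearly all actives have a fitted effect of over 70% in size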
How it was run: as §1

Measured: Potency

CNC[C@H](O)c1cccc(O)c1
inactive: all assays above

Cc1ccc(-n2nc(C(C)(C)C)cc2NC(=O)Nc2ccc(OCCN3CCOCC3)c3ccccc23)cc1
active: [2] 4.69 µM | [3] 0.662 µM | [8] 0.541 µM | [14] 26.4 µM
not listed: [9] | [11] | [13] | [15]
inactive: all other assays above

Oc1ccc(C2CNCCc3c2cc(O)c(O)c3Cl)cc1 (stereo unspecified)
inactive: all assays above

Cc1cnc(NC(=O)C2=C(O)c3ccccc3S(=O)(=O)N2C)s1
inactive: all assays above

COc1nc(-c2ccc3c(c2)OCO3)n(-c2ccc(NC(=O)CSc3ccccc3)cc2)n1
not listed: [7] | [13]
inactive: all other assays above

CC(c1cc2ccccc2s1)N(O)C(N)=O (stereo unspecified)
inactive: all assays above

CCc1ccc(CCOc2ccc(CC3SC(=O)NC3=O)cc2)nc1 (stereo unspecified)
inactive: all assays above

O=C1CCC(N2C(=O)c3ccccc3C2=O)C(=O)N1 (stereo unspecified)
inactive: all assays above

NC(=O)C1CCCc2c1[nH]c1ccc(Cl)cc21 (stereo unspecified)
inactive: [1] | [4] | [5] | [6] | [10] | [11] | [12] | [15] | [16]
active: [2] 23.5 µM | [3] 26.4 µM

O=c1n(CCCN2CCN(c3cccc(Cl)c3)CC2)nc2ccccn12
inactive: all assays above

CCn1cc(C(=O)O)c(=O)c2cc(F)c(N3CCNC(C)C3)c(F)c21 (stereo unspecified)
not listed: [8] | [9]
inactive: all other assays above

COc1cc2c(cc1OC)CN(CCc1ccc(NC(=O)c3cccc4c(=O)c5cccc(OC)c5[nH]c34)cc1)CC2
active: [2] 4.69 µM | [3] 10.5 µM | [8] 12.1 µM | [9] 7.43 µM
not listed: [14] | [17] | [18]
inactive: all other assays above

NC(=O)c1cnccn1
inactive: all assays above
